The values that follow come from PubChem BioAssay.

For part of these data: Measured potencies and affinities stand elsewhere. Calls of active or inactive are those of the source. Unless noted, how the calls were made is not given here.

Assay [1] deals with Cell division control protein 42 homolog (Homo sapiens) (UniProt P60953). Put plainly: activated mutant Cdc42 GTP-binding inhibitors, dose response, biochemical, multiplex bead flow cytometry, Bodipy-FL-GTP (AID 1333;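 active means fitted half-maximal concentration within the tested dose range, moderate curve steepness, a statistically real signal drop, and little compound fluorescence or tag-binding interference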).
Assay [2] shares this target. Put plainly: wildtype Cdc42 GTP-binding inhibitors, dose response, biochemical, multiplex bead flow cytometry, Bodipy-FL-GTP (AID 1334;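 active means fitted half-maximal concentration within the tested range, moderate curve steepness, significant signal drop, and little compound fluorescence or bead-linkage interference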). The following applies: bead-based flow cytometry, Bodipy-FL-GTP binding to GST-Cdc42; at 100 µM (top of the series) unless noted.
Assay [3] deals with GTPase HRas (Homo sapiens) (UniProt P01112). Put plainly: inhibitors of GTP binding to wildtype Ras, dose response, biochemical, multiplex bead flow cytometry (AID 1335;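 active means fitted half-maximal concentration within 10 nM to 100 µM, steepness 0.5 to 2, significant signal drop, low assay interference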). The following applies: bead-based flow cytometry, Bodipy-GTP binding to GST-Ras; at 100 µM (top of the series) unless noted.
Assay [4] has as its system Ras-related protein Rab-7a (dog), GTP binding. Put plainly: Rab7 GTP binding inhibitors, potency, dose response, biochemical, wildtype, multiplex bead flow cytometry (AID 1336).
Assay [5] deals with Ras-related C3 botulinum toxin substrate 1 (Homo sapiens) (UniProt P63000). Put plainly: wildtype Rac1 GTP binding inhibitors, dose response, biochemical, multiplex bead flow cytometry (AID 1340;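 active means dose curve with midpoint inside tested range, moderate steepness, plateau gap beyond fit error, low compound glow and bead-link interference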). Particulars: GST-Rac1 beads, Bodipy-FL-GTP binding; at 100 µM (top of the series) unless noted.
For assay [6], the target named is GTPase HRas (Homo sapiens) (UniProt P01112). The assay can be described thus: activated Ras mutant GTP binding inhibitors, dose response, biochemical, multiplex bead flow cytometry (AID 1341;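 active means dose-response curve with midpoint inside the tested range, moderate steepness, significant amplitude and little compound fluorescence or bead-attachment interference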;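 further: GST-tagged constitutively activated Ras mutant immobilized on beads and multiplexed with other GTPases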).

Cell division control protein 42 homolog (Homo sapiens), sequence (P60953 whole entry, looked up): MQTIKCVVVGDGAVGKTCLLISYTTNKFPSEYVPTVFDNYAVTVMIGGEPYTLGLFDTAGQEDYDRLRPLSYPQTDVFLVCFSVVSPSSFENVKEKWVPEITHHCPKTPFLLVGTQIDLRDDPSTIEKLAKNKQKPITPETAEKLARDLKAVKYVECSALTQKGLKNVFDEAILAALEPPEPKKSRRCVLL
GTPase HRas (Homo sapiens), sequence (P01112 whole entry, looked up): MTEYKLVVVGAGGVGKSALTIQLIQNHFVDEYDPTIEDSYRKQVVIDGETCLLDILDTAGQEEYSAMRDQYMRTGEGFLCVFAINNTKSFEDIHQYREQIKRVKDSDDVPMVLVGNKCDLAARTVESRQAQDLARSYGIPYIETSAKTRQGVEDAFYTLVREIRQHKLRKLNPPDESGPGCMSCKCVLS

Take `COc1ccccc1CNC(=O)c1c(N)n(CCCN2CCOCC2)c2nc3ccccc3nc12`: the compound was called inactive in assay [1], in assay [4] and in assay [6]. Also, the fluorescence, percent of control (lower = inhibition) in assay [2] amounted to 44.4%. Besides, the GTP binding, percent of control in assay [3] came to 89.9%. This compound also yielded a GTP binding signal, raw median fluorescence (lower = inhibition) (MCF (arbitrary fluorescence units)) in assay [5] of 214.

In the case of `COc1ccccc1NS(=O)(=O)c1cc([N+](=O)[O-])ccc1N/N=C/c1sc(N2CCOCC2)nc1-c1ccccc1`, the compound was called inactive in assay [1], in assay [4] and in assay [6]. The compound further yielded a fluorescence, percent of control (lower = inhibition) in assay [2] of 73.1%. The GTP binding, percent of control in assay [3] worked out at 81%. In assay [5], this compound had a GTP binding signal, raw median fluorescence (lower = inhibition) (MCF (arbitrary fluorescence units)) of 230.

As to `O=C(N/N=C(\c1ccccc1)c1ccccn1)c1cccc([N+](=O)[O-])c1`, the result in assay [1], in assay [4] and in assay [6] was inactive. In assay [2], the fluorescence, percent of control (lower = inhibition) was found to be 31.4%. For the same compound, in assay [3], the GTP binding, percent of control is 68.7%. Besides, the GTP binding signal, raw median fluorescence (lower = inhibition) (MCF (arbitrary fluorescence units)) in assay [5] came to 143.

In the case of `COc1ccc(/C=C(/C#N)C(=O)Nc2ccc(O)cc2)cc1C(=O)O`, the call in assay [1], in assay [4] and in assay [6] was inactive. In assay [2], this compound yielded a fluorescence, percent of control (lower = inhibition) of 29.4%. This compound showed a GTP binding, percent of control in assay [3] of 74.4%. In assay [5], this compound had a GTP binding signal, raw median fluorescence (lower = inhibition) (MCF (arbitrary fluorescence units)) of 177.

`S=C(NCCc1ccccc1)NC1CC1`: the result in assay [1], in assay [4] and in assay [6] was inactive. In addition, the fluorescence, percent of control (lower = inhibition) in assay [2] came to 36.3%. The GTP binding, percent of control in assay [3] was 79.2%. Further, the GTP binding signal, raw median fluorescence (lower = inhibition) (MCF (arbitrary fluorescence units)) in assay [5] was 253.

`O=C(COn1nnc2ccc(Cl)cc21)NCc1ccccc1`: the call in assay [1], in assay [4] and in assay [6] was inactive. This compound came in with a fluorescence, percent of control (lower = inhibition) in assay [2] of 89.6%. For the same compound, the GTP binding, percent of control in assay [3] is 154%. Besides, the GTP binding signal, raw median fluorescence (lower = inhibition) (MCF (arbitrary fluorescence units)) in assay [5] stood at 183.

`CCOC(=O)/C=C1\SCC(=O)N1CCOc1cccc(Br)c1`: the compound was classed as inactive in assay [1], in assay [4] and in assay [6]. In assay [2], this compound yielded a fluorescence, percent of control (lower = inhibition) of 94.9%. The same compound showed a GTP binding, percent of control in assay [3] of 164%. In assay [5], this compound registered a GTP binding signal, raw median fluorescence (lower = inhibition) (MCF (arbitrary fluorescence units)) of 185.

On to `COC(=O)c1ccc(COc2ccccc2/C=N/Nc2cccc(C(=O)O)c2)cc1`, for which the outcome in assay [1], in assay [4] and in assay [6] was inactive. For the same compound, the fluorescence, percent of control (lower = inhibition) in assay [2] was 52.1%. In addition, the GTP binding, percent of control in assay [3] is 100%. The same compound came in with a GTP binding signal, raw median fluorescence (lower = inhibition) (MCF (arbitrary fluorescence units)) in assay [5] of 274.

Consider `CCc1ccc(NC(=O)c2cc3c(C)nc4ccccc4c3o2)cc1`, for which the compound was classed as inactive in assay [1], in assay [4] and in assay [6]. For the same compound, the fluorescence, percent of control (lower = inhibition) in assay [2] is 51.4%. In addition, in assay [3], the GTP binding, percent of control amounted to 93.2%. Moreover, in assay [5], the GTP binding signal, raw median fluorescence (lower = inhibition) (MCF (arbitrary fluorescence units)) is 261.

As for `Cc1ccc(NCc2sc(C(=O)O)cc2C)cc1`, the compound was called inactive in assay [1], in assay [4] and in assay [6]. Besides, in assay [2], the fluorescence, percent of control (lower = inhibition) came to 63%. This compound registered a GTP binding, percent of control in assay [3] of 86.6%. In assay [5], this compound registered a GTP binding signal, raw median fluorescence (lower = inhibition) (MCF (arbitrary fluorescence units)) of 35.4.

For the compound `O=C(O)c1ccc(CSCc2ccccc2Cl)o1`, the result in assay [1], in assay [4] and in assay [6] was inactive. This compound also showed a fluorescence, percent of control (lower = inhibition) in assay [2] of 57.8%. This compound also yielded a GTP binding, percent of control in assay [3] of 79.8%. For the same compound, the GTP binding signal, raw median fluorescence (lower = inhibition) (MCF (arbitrary fluorescence units)) in assay [5] was found to be 30.2.

`CC(C)c1cc(NCc2ccccn2)n2c(nc3ccccc32)c1C#N`: the call in assay [1], in assay [4] and in assay [6] was inactive. Moreover, the fluorescence, percent of control (lower = inhibition) in assay [2] came to 34.4%. In assay [3], this compound yielded a GTP binding, percent of control of 77.4%. In assay [5], this compound gave a GTP binding signal, raw median fluorescence (lower = inhibition) (MCF (arbitrary fluorescence units)) of 178.

On to `Cc1c(NC(=O)CCN2C(=O)c3ccccc3C2=O)c(=O)n(-c2ccccc2)n1C`, for which the outcome in assay [1], in assay [4] and in assay [6] was inactive. In addition, the fluorescence, percent of control (lower = inhibition) in assay [2] was 42.1%. Moreover, the GTP binding, percent of control in assay [3] came to 90.3%. The compound further showed a GTP binding signal, raw median fluorescence (lower = inhibition) (MCF (arbitrary fluorescence units)) in assay [5] of 322.

With `COc1ccc(CC(=O)Nc2ccc(C(=O)Nc3nccs3)cc2)cc1OC`, the call in assay [1], in assay [4] and in assay [6] was inactive. This compound gave a fluorescence, percent of control (lower = inhibition) in assay [2] of 36.7%. Further, in assay [3], the GTP binding, percent of control came out at 75.2%. Moreover, the GTP binding signal, raw median fluorescence (lower = inhibition) (MCF (arbitrary fluorescence units)) in assay [5] was determined as 163.

In the case of `Cn1c(=O)c2c(nc(N/N=C/c3ccco3)n2C)n(C)c1=O`, the result in assay [1], in assay [4] and in assay [6] was inactive. The compound also displayed a fluorescence, percent of control (lower = inhibition) in assay [2] of 31.1%. Moreover, in assay [3], the GTP binding, percent of control came to 69.2%. Further, the GTP binding signal, raw median fluorescence (lower = inhibition) (MCF (arbitrary fluorescence units)) in assay [5] stood at 165.
